Screening results (PubChem BioAssay)
NR3A LBD binder: modulators (binders) of human NR3A ligand-binding domain. AID 1259313. Tm shift relative to glycine control, % at 25 µM. 340,000 compounds, 2.5% hits. NR3A LBD differential scanning fluorimetry, Tm shift; 0% = protein alone, 100% = glycine-bound protein;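 active = melting temperature shift of at least 10% of the positive control shift, at one fixed dose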
CRFBP-R2 agonist: CRF-BP/CRF-R2 complex agonism | HEK293 CRF-R2/CRF-BP, calcium dye fluorescence (FLIPR); percent of saturating CRF peptide response | AID 588473 | 350,000 compounds, 0.46% hits | activation, % at 13.2 µM;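 active = activation of at least 50%, plus an integration ratio under a set limit after plate pattern correction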;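 note: plate controls were neutral control wells without compound for no effect and CRF at EC100 for full effect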
ANO1 activ: mouse TMEM16A channel activation, primary screen; 340,000 compounds, 0.3% hits; Q8BHY3; B-score at 10 µM; HEK293 TMEM16A/YFP-H148Q/I152L, iodide quench fluorescence; active compounds read low;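 active = fluorescence-ratio B-score plate-corrected deviation score at least 3 library SD below zero, with starting fluorescence score within 5 deviations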;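 note: channel opened by trigger with iodide after compound preincubation; score built on the fluorescence ratio of max minus min over baseline; more negative score means more quench and so TMEM16A activation or potentiation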
MPTP inh: permeability transition pore inhibition; isolated mouse mitochondria, Ca2+ swelling absorbance, 30 min; inhibition, % at 10 µM; 360,000 compounds, 1.4% hits; AID 602449;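 active = inhibition of 50% or more, scaled per plate between neutral and stimulator controls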;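 note: 0% = DMSO wells given calcium and 100% = 1 mM EGTA wells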
CRFR2-BP antag: CRF-BP/CRF-R2 complex antagonism; HEK293 CRF-R2/CRF-BP, CRF-induced calcium fluorescence; inhibition, % at 11.8 µM; 350,000 compounds, 0.59% hits; AID 588475;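 active = inhibition of the ligand-induced calcium signal above about 50% at the single tested concentration, limit read from the data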
TMEM16A inh: mouse TMEM16A channel inhibition, primary screen; normalized B-score (activity score, 25-100; higher = stronger inhibition) at 10 µM; HEK293 TMEM16A/YFP iodide influx fluorescence, ionomycin; AID 588511; 310,000 compounds, 1.2% hits;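 active = ratio plate-corrected score three or more library SD toward inhibition, starting fluorescence score within five deviations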;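 note: score derived from kinetic fluorescence span divided by baseline fluorescence per well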
An asterisk follows results filed as active. An excerpt weighted towards active compounds, which were near 5.1% of everything screened.

How did Cc1ccc(S(=O)(=O)N2CCC(=O)N(C(COCc3ccc(C(F)(F)F)cc3)Cc3ccccc3)CC2)cc1 (stereo unspecified) do in these assays?
NR3A LBD binder: -0.4; CRFBP-R2 agonist: 62.1*; ANO1 activ: -33.9*; MPTP inh: 0.8; CRFR2-BP antag: -20.2; TMEM16A inh: inactive

What do the screens show for `Cc1ccc(/C=N/NC(=O)c2nnn(-c3nonc3N)c2C(C)C)s1`?
NR3A LBD binder: 11.1*; CRFBP-R2 agonist: -1.0; ANO1 activ: inactive; MPTP inh: -1.0; CRFR2-BP antag: -15.7; TMEM16A inh: inactive

How did COc1ccc(-c2oc(=O)c3cc(OC)c(OC)cc3c2C#CC2(O)CCCCC2)cc1 do in these assays?
NR3A LBD binder: 12.9*; CRFBP-R2 agonist: 3.3; ANO1 activ: inactive; MPTP inh: -0.8; CRFR2-BP antag: 4.3

How did COc1cccc(/C=N/NC(=O)CNC(=O)COc2ccccc2)c1O do in these assays?
NR3A LBD binder: -1.3; CRFBP-R2 agonist: -0.6; ANO1 activ: inactive; MPTP inh: 0.2; CRFR2-BP antag: -9.5; TMEM16A inh: inactive

How did CCOC(=O)/C(=C/c1ccc(N2CCC(c3ccccc3)=N2)cc1)C(C)=O do in these assays?
NR3A LBD binder: -4.0; CRFBP-R2 agonist: 253.8*; ANO1 activ: inactive; MPTP inh: 5.2; CRFR2-BP antag: -306.8

How did O=C1C=C(N2CCN(C(=O)c3ccccc3)CC2)C2(CCCCC2)O1 do in these assays?
NR3A LBD binder: 11.3*; CRFBP-R2 agonist: -0.1; ANO1 activ: inactive; MPTP inh: -1.3; CRFR2-BP antag: -11.2; TMEM16A inh: inactive

How did COc1nc(NC(=O)c2ccc(F)cc2)nc(OC)c1-c1ccccc1 do in these assays?
NR3A LBD binder: 0.2; CRFBP-R2 agonist: 0.8; ANO1 activ: inactive; MPTP inh: 1.1; CRFR2-BP antag: -2.2; TMEM16A inh: inactive

How did Cc1ccccc1COc1ccc(/C=C(\C#N)C(N)=O)cc1 do in these assays?
NR3A LBD binder: 6.4; CRFBP-R2 agonist: -1.7; ANO1 activ: inactive; MPTP inh: -1.3; CRFR2-BP antag: -15.1; TMEM16A inh: inactive

How did COc1ccc(-c2ccc(C)cc2)cc1[C@H]1[C@H]2C=CC[C@@H](C)[C@@H]2C(=O)N1Cc1ccccc1 do in these assays?
NR3A LBD binder: -1.2; CRFBP-R2 agonist: 6.2; ANO1 activ: inactive; MPTP inh: -0.8; CRFR2-BP antag: -6.7; TMEM16A inh: inactive

Results for O=C(NCCN1CCOCC1)c1ccccc1OCc1ccccc1 ?
NR3A LBD binder: 3.2; CRFBP-R2 agonist: -1.4; ANO1 activ: inactive; MPTP inh: -0.8; CRFR2-BP antag: 3.5

What do the screens show for `CCOc1ccc(C2/C(=C(\O)c3ccc4c(c3)OCCO4)C(=O)C(=O)N2CCCN2CCOCC2)cc1` (stereo unspecified)?
NR3A LBD binder: -2.0; CRFBP-R2 agonist: 0.7; ANO1 activ: inactive; MPTP inh: 0.3; CRFR2-BP antag: 55.1*; TMEM16A inh: inactive

What do the screens show for `O=[N+]([O-])c1ccc(CSc2nnc(-c3cccnc3)o2)cc1`?
NR3A LBD binder: -1.4; CRFBP-R2 agonist: -0.7; ANO1 activ: inactive; MPTP inh: -2.8; CRFR2-BP antag: 5.5; TMEM16A inh: inactive

What do the screens show for `COc1ccc(OC)c(-c2nnc3n2N=C(c2ccc(OC)c(OCC4CC4)c2)CS3)c1`?
NR3A LBD binder: -1.3; CRFBP-R2 agonist: -0.4; ANO1 activ: inactive; MPTP inh: -0.4; CRFR2-BP antag: 58.9*

What do the screens show for `CC(=O)Nc1cccc(-c2cc(N3CCN(CCO)CC3)n3nccc3n2)c1`?
MPTP inh: -1.6

Results for COc1cccc(Nc2ccccc2C(=O)O)c1 ?
NR3A LBD binder: -0.6; CRFBP-R2 agonist: -3.3; ANO1 activ: inactive; MPTP inh: -0.3; CRFR2-BP antag: -11.7; TMEM16A inh: inactive

What do the screens show for `O=c1cc(-c2ccc(O)cc2)oc2cc(O)cc(O)c12`?
NR3A LBD binder: 17.4*; CRFBP-R2 agonist: 2.8; ANO1 activ: inactive; MPTP inh: 0.8; CRFR2-BP antag: 7.2; TMEM16A inh: inactive

How did O=S(=O)(O)c1cc(O)c(N=Nc2ccc(O)cc2O)c2ccccc12 do in these assays?
NR3A LBD binder: 13.1*; CRFBP-R2 agonist: -4.2; ANO1 activ: inactive; MPTP inh: 18.9; CRFR2-BP antag: -1.9

What do the screens show for `CC(C)(CSc1ncccn1)NS(=O)(=O)c1ccccc1`?
NR3A LBD binder: -1.8; CRFBP-R2 agonist: 0.0; ANO1 activ: inactive; MPTP inh: -0.7; CRFR2-BP antag: 65.9*; TMEM16A inh: inactive

What do the screens show for `COc1ccccc1OCC(=O)Nc1cc(C(F)(F)F)ccc1-n1cncn1`?
NR3A LBD binder: -0.4; CRFBP-R2 agonist: -0.1; ANO1 activ: inactive; MPTP inh: -2.0; CRFR2-BP antag: -5.9; TMEM16A inh: inactive

How did CC1CCc2sc(NC(=S)NC(=O)c3ccccc3)c(C#N)c2C1 (stereo unspecified) do in these assays?
NR3A LBD binder: 22.5*; CRFBP-R2 agonist: 3.0; ANO1 activ: inactive; MPTP inh: 17.8; CRFR2-BP antag: -48.5; TMEM16A inh: inactive

What do the screens show for `O=C(Nc1ccc2nsnc2c1)c1cccs1`?
NR3A LBD binder: 1.8; CRFBP-R2 agonist: 0.0; ANO1 activ: inactive; MPTP inh: -0.3; CRFR2-BP antag: 11.6; TMEM16A inh: inactive

What do the screens show for `C[C@@H]1CN([C@H](C)CO)C(=O)c2cc(NC(=O)Nc3ccc(C(F)(F)F)cc3)ccc2O[C@H]1CN(C)C(=O)Nc1ccc(F)cc1`?
NR3A LBD binder: 18.4*; CRFBP-R2 agonist: 6.3; ANO1 activ: inactive; MPTP inh: -1.3; CRFR2-BP antag: 8.1

How did N/C(=N\OC(=O)Nc1ccccc1)c1ncc(C(F)(F)F)cc1Cl do in these assays?
NR3A LBD binder: 2.4; CRFBP-R2 agonist: -1.4; ANO1 activ: inactive; MPTP inh: -0.2; CRFR2-BP antag: 4.3; TMEM16A inh: inactive

What do the screens show for `COc1cc(OC)c(OC)cc1/C=C1\CC(C)C/C(=C\c2cc(OC)c(OC)cc2OC)C1=O` (stereo unspecified)?
NR3A LBD binder: 3.6; CRFBP-R2 agonist: 18.9; ANO1 activ: inactive; MPTP inh: 0.5; CRFR2-BP antag: -29.0; TMEM16A inh: inactive

How did COC1C(CO)OC(n2c3c(Cl)cccc3c3c4c(c5c6cccc(Cl)c6[nH]c5c32)C(=O)NC4=O)C(O)C1O (stereo unspecified) do in these assays?
NR3A LBD binder: 7.1; CRFBP-R2 agonist: 67.5*; ANO1 activ: inactive; MPTP inh: -1.5; CRFR2-BP antag: -75.1

How did O=C(Cc1ccc(NC(=O)C2CCCN(C(=O)c3ccccc3)C2)cc1)Nc1ccc(C(=O)N2CCOCC2)cc1 (stereo unspecified) do in these assays?
NR3A LBD binder: -0.5; CRFBP-R2 agonist: -0.9; ANO1 activ: inactive; MPTP inh: -0.5; CRFR2-BP antag: -1.7

How did O=c1c2c(nc3nc(NCc4ccccc4Cl)[nH]n13)CCC2 do in these assays?
TMEM16A inh: inactive

Results for C[C@H]1CN([C@@H](C)CO)C(=O)c2cc(NC(=O)NC3CCCCC3)ccc2O[C@H]1CN(C)C(=O)Nc1ccc(C(F)(F)F)cc1 ?
NR3A LBD binder: 0.5; CRFBP-R2 agonist: 1.3; ANO1 activ: inactive; MPTP inh: 0.1; CRFR2-BP antag: -1.1

What do the screens show for `Cc1cccc(-c2ocnc2C(=O)Nc2ncc(C)s2)c1`?
CRFBP-R2 agonist: -1.1; MPTP inh: 0.4; CRFR2-BP antag: 6.5
